IMPase Li inh: cell-permeable IMPase inhibitors with lithium potentiation | CHO-M1 cells, IP1 TR-FRET (IP-One), carbachol + lithium | Potency, µM (doses to about 59.4 µM), for the others: top-dose activity, negative = IMPase inhibition, actives largely listed as inhibitors | 0.35% of 210,000 active | AID 1457;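 further: IP1 builds up when IMPase is blocked and the TR-FRET signal falls; plate controls were basal vehicle for no effect and high inhibitor control for full effect; nearly all actives have a fitted effect of over 50% in size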
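Readout is a homogeneous TR-FRET IP1 immunoassay (Ex 320, Em 665 and 620), where raised cytosolic IP1 lowers signal. Cells were CHO-M1 treated 30 min at 37C with test compounds plus a little lithium; AC50 values came from Hill-equation fitting.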
MBNL1 CUG block: MBNL1-poly(CUG) RNA binding inhibition; 0.036% of 280,000 active; Q9NR56; TR-FRET MBNL1-His/biotin-(CUG)12 binding, 665/545 ratio; Potency, µM (highest dose often 57.5 µM), without a hit: at the highest dose activity change, negative = inhibition, most hits filed as inhibitors; AID 2675; active means well fitted inhibition curve with a large enough effect in the signal ratio, with a control signal flat, not every such curve was filed as active; inconclusive means small, poorly fitted or top-dose-only effect, or effect the other way, or a change in a side signal; inactive means no such curve, though single readings can be large or run the other way; the % refers to the signal ratio
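Compounds (final 92 nM to 58 uM) are added to His-tagged MBNL1 and biotin-(CUG)12, then terbium anti-His antibody and streptavidin-XL665 (5 nM final). After 60 min at room temperature, the 665/545 nm ratio is read.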
NPSR antagonist: neuropeptide S receptor (human) antagonism, cAMP; Q6W5P4; CHO-NPSR cells, cAMP TR-FRET, antagonist mode; Potency, µM (series often up to 38.3 µM), for inactives: at the top dose activity change, negative = inhibition, hits mostly inhibitors; 1% of 220,000 active; further: nearly all actives have a fitted effect of over 50% in size
Target sequence (Q6W5P4 whole entry, looked up): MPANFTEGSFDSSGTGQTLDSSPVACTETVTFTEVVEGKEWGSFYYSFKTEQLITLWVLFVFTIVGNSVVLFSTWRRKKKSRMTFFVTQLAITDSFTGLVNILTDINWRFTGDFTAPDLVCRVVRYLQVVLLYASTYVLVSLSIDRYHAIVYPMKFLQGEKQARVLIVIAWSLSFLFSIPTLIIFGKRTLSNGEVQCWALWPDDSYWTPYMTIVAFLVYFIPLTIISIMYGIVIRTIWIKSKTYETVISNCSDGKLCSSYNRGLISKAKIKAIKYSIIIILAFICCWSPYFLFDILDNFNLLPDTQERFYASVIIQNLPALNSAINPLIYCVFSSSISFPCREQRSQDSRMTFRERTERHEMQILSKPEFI
Tb PFK block: T. brucei PFK enzyme inhibition; AID 485367; O15648; Potency, µM (doses to about 57.5 µM), for inactives: at the top dose activity, negative = inhibition, hits mostly inhibitors; 0.17% of 330,000 active; T. brucei PFK, ADP-Glo luminescence;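 further: 0% = uninhibited 1x PFK enzyme wells and -100% = no-enzyme wells; nearly all actives have a fitted effect of over 60% in size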
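PFK 1.25 nM, F6P 0.5 mM, ATP 0.1 mM, 0.1 M TEA pH 8.0, 5 mM MgCl2, 0.01% Tween20, 0.1% BSA; 45 min RT. ADP-Glo readout. qHTS titration up to 57 uM; curves fitted, compounds curve-classed.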
RGS12 GoLoco inh: blocks human Gai1 binding to RGS12 GoLoco peptide, red readout; P63096; Gai1:RGS12 GoLoco peptide FP, rhodamine, 10 min; Potency, µM (highest dose often 61.6 µM), for the others: at the highest dose activity, negative = inhibition, most hits filed as inhibitors; 0.44% of 230,000 active; active means well fitted inhibition curve with a large enough effect, not every such curve was filed as active; inactive means no such curve, though single readings can be large or run the other way; further: nearly all actives have a fitted effect of over 30% in size
Target sequence (P63096 whole entry, looked up): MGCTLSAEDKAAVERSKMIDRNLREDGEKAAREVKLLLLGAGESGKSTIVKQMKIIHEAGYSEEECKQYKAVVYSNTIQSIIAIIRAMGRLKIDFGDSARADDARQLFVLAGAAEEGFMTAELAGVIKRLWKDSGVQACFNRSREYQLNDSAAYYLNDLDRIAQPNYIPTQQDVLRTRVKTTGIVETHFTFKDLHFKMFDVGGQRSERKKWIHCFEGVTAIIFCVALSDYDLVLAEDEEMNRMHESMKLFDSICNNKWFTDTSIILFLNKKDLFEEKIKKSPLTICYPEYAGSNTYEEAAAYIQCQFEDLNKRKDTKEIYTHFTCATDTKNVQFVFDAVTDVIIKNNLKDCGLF
Active calls of the source: *; ? = inconclusive; nt = not tested or not shown; ! = not active in a repeat; [ ] = another dose, or the depositor's remark. Many of the other results were omitted from the sample, so hits are more common in it than they were. Unless noted, the call rests on the fitted dose curve; in most records, active means well fitted curve in the direction sought with a large enough effect; inconclusive means small, poorly fitted or top-dose-only effect, or another doubt; inactive means no such curve, though single readings can be large; an effect the other way counts as inactive or inconclusive. Unless noted, on the % scale 0 is the no-effect control and ±100 the full control effect; potency means the concentration at half of the fitted maximal effect.

SMILES	IMPase Li inh	MBNL1 CUG block	NPSR antagonist	Tb PFK block	RGS12 GoLoco inh
O=[N+]([O-])c1ccc(N/N=C/c2c[nH]c3ccccc23)c(S(=O)(=O)Nc2ccc(Cl)cc2)c1	28%[38.3 µM]	-1%	16µM*	3%	28%
O=C(Nc1ccc2oc(=O)ccc2c1)c1cc2ccccc2o1	12%	29%	2%	0%	-6%
N#Cc1ccccc1OCC(=O)Nc1nnc(C2CC2)s1	nt	nt	nt	-2%	nt
Cc1nn(-c2ccc(C(=O)NCC(c3ccco3)N3CCCC3)cc2)c(C)c1Cl (stereo not drawn)	nt	nt	nt	-5%	nt
CCOc1cccc(CN2CCN(c3cccc(C(F)(F)F)c3)CC2)c1O	39%[38.3 µM]	-6%	10µM*	-11%	-8%
Oc1ccc(-c2cnns2)c(O)c1	4%	20%[11.5 µM]	5%	?	1.3µM*
CC(C)Nc1ncnc2ccc(Br)cc12	-10%	-1%[11.5 µM]	11%	-9%	3%
CN(N=O)C(=O)N[C@H]1C(O)C(O)C(CO)O[C@@H]1O (stereo partly drawn)	32%	nt	nt	nt	20µM*
Oc1ccc(-c2nc3ccccc3s2)c(O)c1	nt	3%	?	1%	5%
O=C(O)/C=C1\CCCc2ccccc2[C@H]1O	4%	nt	nt	nt	-6%
COC(=O)c1ccc(SCC(=O)NC2CCCCC2)c([N+](=O)[O-])c1	11µM*	9%	-47%	-1%	-5%
CN1CCN(c2cc(N3CCN(C(=O)c4ccco4)CC3)c3c4c(onc24)-c2ccccc2C3=O)CC1	nt	?	nt	0%	nt
O=C(O)CCCCCCCCCCP(=O)(c1ccccc1)c1ccccc1	nt	3%	?	2%	4%
CCCCC1=CC2=C(c3ccco3)C(=O)C(C)(OC(=O)c3cccs3)C(=O)C2=CO1 (stereo not drawn)	24%	nt	nt	nt	14%
CCOC(=O)C1=C(Cc2ccc(C)cc2)C(=O)c2ccccc2C1=O	43%[38.3 µM]	?	10µM*	21%	119%
Cc1[nH]c2ccc(F)cc2c1CCN(Cc1cccnc1)C(=S)Nc1cccc(F)c1	22%	-2%	10µM*	1%	4%
COc1cc(-c2nc3n(c(=O)c2C#N)CCS3)cc(OC)c1OC	nt	?	nt	0%	nt
CC(C)C[C@H](NC(=O)c1nc[nH]c1C(=O)NC1CCN(C(=O)OC(C)(C)C)CC1)C(=O)OC(C)(C)C	16%	6%	?	0%	-2%
COc1ccc(Cl)cc1-c1n[nH]c(=S)o1	6.3µM*	?	6.3µM*	15%	-8%
COCCCN1C(=O)C(O)=C(C(=O)c2ccco2)C1c1ccccc1 (stereo not drawn)	7.9µM*	5%	?	-5%	5%
CN=c1nc(-c2ccccc2)n(-c2ccccc2)s1	25%	nt	?	-7%	5µM*
O=C1C(=O)c2ccc(-c3ccccc3)cc2-c2ccccc21	16%	?	4µM*	-6%	-7%
C1=Nc2ccccc2CN1c1ccccc1	0%	-11%	16%	-20%	1%
N#Cc1cc(-c2ccccc2)cnc1Sc1ccc(Cl)cc1	1%[38.3 µM]	-7%	-21%[46.1 µM]	2%	3%
O=C(O)C(O)c1ccco1 (stereo not drawn)	-6%	nt	16%	4.8µM*	5%
SMILES	IMPase Li inh	MBNL1 CUG block	NPSR antagonist	Tb PFK block	RGS12 GoLoco inh
O=S(=O)(c1ccccc1F)N1CCN(Cc2cc3c(cc2Br)OCCO3)CC1	nt	nt	nt	-6%	nt
COc1ccc(C(=O)Nc2ccc(N3CCN(c4ccc(OC)cc4)CC3)c(C#N)c2)cc1	1.8µM*	2%	3.2µM*	0%	-4%
CCC(CC)C(=O)Nc1cccc(S(=O)(=O)c2cccc(NC(=O)C(CC)CC)c2)c1	11µM*	-4%	11%[46.1 µM]	1%	-14%
COc1ccc2cc(C(=O)c3ccccc3)c(=O)oc2c1	-13%[38.3 µM]	?	-8%[46.1 µM]	-3%	-5%
COc1cc(/C=C(/C(=O)c2cccs2)c2nc3ccccc3[nH]2)ccc1O	32%[38.3 µM]	-9%	10µM*	4%	170%
COc1ccc(-c2cc(Cl)cc3c(=O)c4ccccc4n(C)c23)cc1F	nt	0%	nt	2%	nt
COc1ccc(/C=N/N=C2/NC(=O)CC(C(=O)O)S2)cc1 (stereo not drawn)	2%	nt	9%	0%	9%
CN(C)C1C(=O)C(C(N)=O)=C(O)[C@@]2(O)C(=O)C3=C(O)c4c(O)ccc(Cl)c4[C@@H](O)C3C[C@@H]12 (stereo partly drawn)	10µM*	?	4%[46.1 µM]	nt	-4%
COCCN1C(=O)C(=O)/C(=C(/O)c2ccc(OC(C)C)cc2)C1c1cccnc1 (stereo not drawn)	10µM*	2%	?	-6%	-5%
N#Cc1sc2nc(-c3cccs3)cc(-c3ccc(Cl)cc3)c2c1N	10µM*	11%	-5%[46.1 µM]	1%	10%
Cc1cc(Br)ccc1NC(=O)CNC(=O)CSc1nccn1C	nt	nt	nt	1%	nt
COc1ccc(OCc2n(CC(=O)OC3CC(C)CCC3C(C)C)c3ccccc3[n+]2C)cc1 (stereo not drawn)	nt	-3%	10µM*	2%	7%
O=c1cc(-c2ccc(O)cc2)oc2cc(O)cc(O)c12	28%	nt	25µM*	nt	18µM*!
Cc1ccc(-c2ccc(/C=N/NC(N)=S)o2)cc1	nt	?	6.3µM*	2%	-15%
NC(=S)COc1ccccc1	nt	nt	0%[7.67 µM]	1%	22µM*
CCCCCCCCCCCC(=O)OCC(O)CO (stereo not drawn)	nt	nt	nt	nt	-1%
CN(CCCC[C@H](CNCc1ccc(-c2ccccc2)cc1)N1C[C@H](c2ccccc2)N(CCc2ccc(Cl)c(Cl)c2)C(=O)C1=O)Cc1ccc(-c2ccccc2)cc1	nt	-6%	10µM*	-3%	13%
O=C(Oc1c(CN2CCOCC2)cc(Cl)c2cccnc12)c1ccccc1	1%	13%	-34%	-2%	3%
CN(CCCCCC(=O)/C=N/O)Cc1ccccc1	4%	-9%	8%	-4%	5%
COCCN(CCOC)c1nc(C)nc2c1nc(-c1ccccc1)n2CCN1CCOCC1	-16%	nt	nt	nt	-11%
CC1(c2ccccc2)CC(C)(C)N2C(=O)/C(=C3\SC(=S)NC3=O)c3cccc1c32 (stereo not drawn)	3%	?	5µM*	19%	0%
C=CCn1c(-c2cccc(Cl)c2)n[nH]c1=S	8.9µM*	32%	25%[46.1 µM]	0%	9%
COc1nc(-c2ccccc2)ccc1-c1noc(-c2ccco2)n1	1%	11%	-14%[46.1 µM]	-1%	3.5µM*
Cc1oc(C)c2c(=O)ccc3c(c12)OC(N)=C(C#N)C3c1ccccc1Cl (stereo not drawn)	12%[38.3 µM]	?	10µM*	-2%	88%
CC1(C)CC(N2CCN(CCO)CC2)=CC(=S)N1	nt	?	-5%	-2%	3%
COc1cc(/C=C2\CCCc3c2nc2ccccc2c3C(=O)O)cc([N+](=O)[O-])c1O	nt	?	nt	-6%	nt

High-throughput results (PubChem BioAssay)
